PP5 primary = PP5 phosphatase inhibitors, primary screen, biochemical, fluorescence. Serine/threonine-protein phosphatase 5 (Homo sapiens), P53041. purified PP5c, OMFP substrate fluorescence. inhibition, % at 6.7 µM. actives 0.18% (n = 320,000). AID 1987, 2009;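 active means inhibition above the campaign's mean inhibition across all tested compounds plus 3 SD, cut at about 9.5% in these data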;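 further: 0% = DMSO only and 100% = 100 µM cantharidin control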
NadD block = inhibitors of S. aureus NadD, primary screen, biochemical, colorimetric, uHTS; purified NadD enzyme, colorimetric absorbance read-out; inhibition, % at 20 µM; actives 0.78% (n = 360,000); AID 602399, 2012; in the data active means inhibition above about 26%
Rpn11 block = Rpn11 (PSMD14) deubiquitinase inhibitors, primary screen, biochemical, fluorescence polarization, uHTS | inhibition, % at 20 µM | human 26S proteasome, Ub4-pepOG fluorescence polarization; 20S core pre-blocked with epoxomicin | 26S proteasome non-ATPase regulatory subunit 14 (Homo sapiens), O00487 | AID 588493, 2011 | actives 0.59% (n = 360,000);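 active means inhibition at 20 µM, scaled to each plate's controls, above about 33%, limit read from the data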
PREPL inh = PREPL enzyme inhibitors, primary screen, biochemical, fluorescence polarization | inhibition, % at 5.96 µM | actives 0.68% (n = 320,000) | AID 2751, 2010 | recombinant PREPL, fluorescence polarization activity-based probe | Prolyl endopeptidase-like (Homo sapiens), Q4J6C6; in the data active means inhibition above about 43%;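 further: 0% = enzyme with DMSO and 100% = wells lacking enzyme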
PP1 inh = PP1-alpha phosphatase inhibitors, primary screen, counter-screen for PP5 inhibitor project, biochemical, fluorescence, OMFP substrate, single point | Serine/threonine-protein phosphatase PP1-alpha catalytic subunit (Homo sapiens), P62136 | inhibition, % at 6.7 µM | purified PP1alpha | actives 0.9% (n = 320,000);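 active means inhibition above the mean inhibition of all tested compounds plus 3 SD, computed separately for each screening campaign, cut at about 15% in these data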
PP1 inh confirm = PP1 phosphatase inhibitors, confirmation, biochemical, fluorescence, OMFP substrate, triplicate; purified PP1alpha; AID 2358, 2010; inhibition, % at 6.7 µM; actives 52% (n = 1,900); shares compounds with PP1 inh;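 active means mean PP1 inhibition above a set limit taken from the earlier primary screen, cut at about 15% in these data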
PP5 inh counter = PP5 phosphatase inhibition by PP1 hits, confirmation, counter-screen for PP1 inhibitor project, biochemical, fluorescence, triplicate | shares compounds with PP1 inh | purified PP5c, OMFP fluorescence | inhibition, % at 6.7 µM | actives 4% (n = 1,900);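 active means mean PP5 inhibition over triplicate wells above about 9.5% taken from the earlier PP1 screen, limit read from the data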
PREPL inh cf = human PREPL enzyme inhibitors, confirmation, biochemical, fluorescence polarization. shares compounds with PREPL inh. inhibition, % at 5.96 µM. recombinant PREPL, fluorescence polarization activity probe. actives 67% (n = 2,000); in the data active means inhibition above about 43%;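 further: 0% = protein with DMSO and 100% = wells lacking protein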
Rpn11 inh conf = Rpn11 (PSMD14) deubiquitinase inhibitors, confirmation, biochemical, fluorescence polarization, single concentration | shares compounds with Rpn11 block | AID 602318, 2012 | actives 29% (n = 1,900) | inhibition, % at 20 µM | purified human 26S proteasome, Ub4-pepOG fluorescence polarization; proteasome pretreated with epoxomicin
MMP-2 inh = MMP-2 enzyme inhibition, confirmation, counter-screen for RPN11 inhibitor project, biochemical, fluorescence, single concentration; AID 602330, 2012; shares compounds with Rpn11 block; recombinant MMP-2, FRET peptide cleavage fluorescence; inhibition, % at 20 µM; actives 4% (n = 1,900);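 further: human MMP-2 activated beforehand with APMA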
Thrombin FP = bovine thrombin protease inhibition, confirmation, counter-screen for Rpn11 inhibitor project, biochemical, fluorescence polarization, single concentration; shares compounds with Rpn11 block; bovine thrombin cleavage of Ub4-pepOG; inhibition, % at 20 µM; actives 13% (n = 1,900); AID 602333, 2012;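 active means mean inhibition at least 40% at 20 µM, or signal 3 deviations below plate average, so some actives read negative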;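 further: plate controls were thrombin with DMSO for no effect and buffer wells lacking thrombin for full effect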
Target sequence (P00735 whole entry, looked up): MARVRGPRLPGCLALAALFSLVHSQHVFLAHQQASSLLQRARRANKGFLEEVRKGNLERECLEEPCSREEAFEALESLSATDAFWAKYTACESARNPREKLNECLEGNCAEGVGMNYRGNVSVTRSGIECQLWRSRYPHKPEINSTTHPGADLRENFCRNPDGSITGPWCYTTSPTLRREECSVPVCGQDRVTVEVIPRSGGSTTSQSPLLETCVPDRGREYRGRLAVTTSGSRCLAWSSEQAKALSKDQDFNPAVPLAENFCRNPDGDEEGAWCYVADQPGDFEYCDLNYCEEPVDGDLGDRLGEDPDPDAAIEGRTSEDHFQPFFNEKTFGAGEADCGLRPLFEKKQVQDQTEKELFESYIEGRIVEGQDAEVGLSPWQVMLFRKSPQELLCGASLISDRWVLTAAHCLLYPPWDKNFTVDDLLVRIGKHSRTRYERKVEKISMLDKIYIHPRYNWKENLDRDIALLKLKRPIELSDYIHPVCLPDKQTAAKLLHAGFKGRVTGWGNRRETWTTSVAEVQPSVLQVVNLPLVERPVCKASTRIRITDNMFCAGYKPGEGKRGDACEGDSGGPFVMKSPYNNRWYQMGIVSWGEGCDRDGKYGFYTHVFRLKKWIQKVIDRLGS
* = called active by the depositor; i = inactive; x = not tested or not shown. The list is not random: actives were taken first. Their share in the collection is about 2.4%. Unless noted, no stated cut-off is given here; in the data, active means inhibition above about 40%; inactive means the rest.

SMILES	PP5 primary	NadD block	Rpn11 block	PREPL inh	PP1 inh	PP1 inh confirm	PP5 inh counter	Rpn11 inh conf	MMP-2 inh	Thrombin FP	others
C#CCOCCOCCOCCNc1nc(N2CCN(C(=O)[C@H](Cc3cc4ccccc4[nH]3)n3cc([C@@H](N)CC(C)C)nn3)CC2)nc(N2CCN(C(=O)[C@H](Cc3cc4ccccc4[nH]3)n3cc([C@@H](N)CC(C)C)nn3)CC2)n1	7	70*	68*	69*	43*	-8	2	33	1	-5	PREPL inh cf=56*
C#CCOCCOCCOCCNc1nc(N2CCN(C(=O)CCCCCCCCCCNC(=O)Cn3cc(CCCCCN)nn3)CC2)nc(N2CCN(C(=O)CCCCCCCCCCNC(=O)[C@H]([C@@H](C)CC)n3cc(CCCCCN)nn3)CC2)n1	3	26	32	62*	46*	35*	-1	x	x	x	PREPL inh cf=57*
NC(=O)CC(NC(=O)Cc1cccc2ccccc12)c1ccc(NC2CCCCC2)c([N+](=O)[O-])c1 (centres undefined)	0	12	11	2	20*	24*	-7	x	x	x
CCC(C)Sc1cccc(-c2nc3cc(C)ccn3c2NCc2ccccc2)c1 (centres undefined)	3	2	-7	7	4	x	x	x	x	x
Cc1ccc(N2C(=O)N(CC(=O)Nc3ccc([N+](=O)[O-])cc3)C(=O)C2C)cc1 (centres undefined)	3	-5	-1	12	2	x	x	x	x	x
CCc1sc(C(=O)Nc2cccc(-n3cnnn3)c2)cc1C	3	4	3	2	1	x	x	x	x	x
CCN(CC)CCN1C(=O)C(O)=C(C(=O)c2cc3cccc(OC)c3o2)C1c1ccc(F)cc1 (centres undefined)	3	6	3	3	1	x	x	x	x	x
O=C(NN1C(=O)/C(=C/C=C/c2ccco2)SC1=S)c1ccccc1O	0	40*	177*	11	33*	14	-3	100*	58*	60*
O=C1NC[C@H](CCCCN2CCN(Cc3ccccc3)C(=O)C2=O)N(CCC2CCCCC2)C1=O	x	1	x	x	x	x	x	x	x	x
COc1cc(/C=C2/SC(=Nc3ccc(O)cc3)NC2=O)ccc1O	1	-7	76*	10	23*	24*	-1	70*	-9	64*
O=C(c1ccc2c3c(cccc13)CC2)C1CCCN(C(=O)c2cccnc2)C1 (centres undefined)	0	-2	4	12	-11	x	x	x	x	x
O=C(O)c1ccc(COc2ccccc2/C=C2/NC(=O)N(c3cccc(Cl)c3)C2=O)cc1	1	22	56*	-9	38*	35*	2	56*	19	15
O=C(Nc1nc(-c2nc3ccccc3s2)cs1)c1ccco1	3	1	191*	0	23*	26*	-3	140*	18	24
FC(F)(F)c1cccc(-c2ccc(/C=N/Nc3nncc(-c4ccccc4)n3)o2)c1	-4	1	-3	1	-6	x	x	x	x	x
CC(=O)Nc1nonc1NC(C)=O	-1	-2	-1	11	-1	x	x	x	x	x
Cc1ccc(NC(=O)CSc2nnc(CNC(=O)c3ccco3)n2C)cc1	0	2	3	17	-1	x	x	x	x	x
O=C(Nc1ccccc1)OCCc1ccccn1	x	-2	-2	x	x	x	x	x	x	x
COc1ccc(/C=N/n2c(C)nc3sc(C)c(C)c3c2=O)cc1	-2	-6	2	10	-4	x	x	x	x	x
Cc1ccc(C(C(=O)NC2CCCC2)N(Cc2ccccc2)C(=O)c2csnn2)o1 (centres undefined)	-1	-1	-2	-4	4	x	x	x	x	x
CC(=O)NC(Cc1ccc(C)cc1)C(=O)NC1CCN(S(=O)(=O)c2ccccc2)CC1 (centres undefined)	1	-4	4	8	0	x	x	x	x	x
CCCCCCCCCC[N+](C)(C)CC/C=C1/c2ccccc2Sc2ccc(Cl)cc21	8	26	48*	40	41*	11	6	38	-2	1
COc1ccc(C(=O)Nc2ccc(N3CCN(C(=O)c4ccccc4C)CC3)cc2)cc1	4	-1	-4	14	-3	x	x	x	x	x
O=C(Nc1ccc2oc(-c3ccncc3)nc2c1)c1ccc2c(c1)OCO2	1	22	169*	7	30*	25*	1	6	i	0
CCc1ccc([C@@H]2C[C@H]3[C@@H](CN2S(=O)(=O)c2ccc(C)cc2)C(=O)C[C@@H](c2ccccc2)N3S(=O)(=O)c2ccc(C)cc2)cc1	x	9	4	x	x	x	x	x	x	x
O=C(N/N=C/c1cc2ccccc2nc1Cl)/C(=C/c1cccs1)NC(=O)c1ccccc1	1	18	52*	-15	18*	7	-1	19	-175	15
CN(Cc1ccccc1)C(=O)c1ccc(NC(=O)Cc2cccc(NC(=O)C3CCN(C(=O)C4CCCC4)CC3)c2)cc1	1	12	12	-6	2	x	x	x	x	x
Cn1ccc2cc3c(cc21)CCN3C(=O)Nc1cccnc1	1	31*	91*	32	35*	0	-1	23	-362	-6
CNC(=O)COC(=O)c1cc(-c2ccccc2)nn1-c1ccccc1	1	1	0	-12	-4	x	x	x	x	x
CCc1ccc(Nc2n[n+](-c3ccccc3)c(-c3ccc(N(CC)CC)cc3)s2)cc1	1	28	x	64*	24*	10	-2	x	x	x	PREPL inh cf=68*
